Laboratory results taken from PubChem BioAssay AID1159580 (chemical genetic matrix, 2015).
Screen size: about 5,500 compounds; about 2,000 (36%) were called active. Not shown: some 18% with an inconclusive outcome. Cut-off read from the data, not from the text of the source: active = normalized growth mostly below about 0.91 (no sharp cut-off); inconclusive = no clear call, values can overlap the other calls; inactive = mostly above about 0.92. The list shows a part of the results.

Assay: chemical genetic growth profiling, strain panel (AID 1159580);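 note: tested at 20 µM; growth read once vehicle control cultures reached saturation at 30 °C; 1 = growth at the plate median or of vehicle wells; lower values mean less growth of the strain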
Settings: S. cerevisiae deletion strains, growth OD

Measured: normalized growth

COc1ccc(-c2cc(=O)c3c(OC)cccc3o2)cc1
inactive: locus YBR021W, strain FUR4, stronger effect = lower value 0.978 | locus YBR229C, strain ROT2, stronger effect = lower value 1.04 | locus YCL029C, strain bik1, stronger effect = lower value 1.05 | locus YDL035C, strain GPR1, stronger effect = lower value 1.03 | locus YDL074C, strain BRE1, stronger effect = lower value 1.09 | locus YDL101C, strain DUN1, stronger effect = lower value 1.03 | locus YDL185W, strain tfp1, stronger effect = lower value 1.02 | locus YDL192W, strain arf1, stronger effect = lower value 1.06 | locus YDR101C, strain arx1, stronger effect = lower value 1.01 | locus YDR162C, strain NBP2, stronger effect = lower value 1.05 | locus YDR318W, strain mcm21, stronger effect = lower value 1.03 | locus YDR388W, stronger effect = lower value 1.04 | locus YDR502C, strain sam2, stronger effect = lower value 1.01 | locus YER110C, stronger effect = lower value 1.02 | locus YER155C, strain BEM2, stronger effect = lower value 1.03 | locus YER167W, strain BCK2, stronger effect = lower value 1.04 | locus YGL078C, strain dbp3, stronger effect = lower value 0.944 | locus YGL086W, strain mad1, stronger effect = lower value 1.01 | locus YGL248W, strain PDE1, stronger effect = lower value 1.05 | locus YGR135W, strain pre9, stronger effect = lower value 1 | locus YGR252W, strain gcn5, stronger effect = lower value 0.89 | locus YHR079C, strain IRE1 (second series), stronger effect = lower value 1.02 | locus YHR094C, strain hxt1, stronger effect = lower value 1.01 | locus YHR129C, strain ARP1, stronger effect = lower value 1.06 | locus YHR200W, strain rpn10, stronger effect = lower value 1.04 | locus YIL066C, strain RNR3, stronger effect = lower value 1.06 | locus YIL073C, strain SPO22, stronger effect = lower value 1.11 | locus YIL125W, strain kgd1, stronger effect = lower value 1.04 | locus YIR030C, strain dcg1, stronger effect = lower value 1.05 | locus YJL095W, strain BCK1, stronger effect = lower value 1.1 | locus YJL134W, strain LCB3, stronger effect = lower value 1.04 | locus YJL168C, strain set2, stronger effect = lower value 1.03 | locus YJL187C, strain SWE1 (second series), stronger effect = lower value 1.03 | locus YJR043C, strain POL32, stronger effect = lower value 1.04 | locus YJR075W, strain HOC1, stronger effect = lower value 1.06 | locus YKL009W, strain mrt4, stronger effect = lower value 0.911 | locus YKL068W, stronger effect = lower value 1.02 | locus YKL085W, strain MDH1 (second series), stronger effect = lower value 1.04 | locus YKL085W, strain MDH1, stronger effect = lower value 1.04 | locus YKR001C, strain vps1, stronger effect = lower value 1.09 | locus YLR039C, strain RIC1, stronger effect = lower value 1.28 | locus YLR058C, strain SHM2, stronger effect = lower value 1.03 | locus YLR102C, strain apc9, stronger effect = lower value 1.02 | locus YLR262C, strain YPT6, stronger effect = lower value 1.21 | locus YLR268W, strain sec22, stronger effect = lower value 1.02 | locus YLR371W, strain rom2, stronger effect = lower value 1.06 | locus YLR418C, strain cdc73, stronger effect = lower value 1.12 | locus YML016C, strain PPZ1, stronger effect = lower value 1.05 | locus YML032C, strain rad52, stronger effect = lower value 0.998 | locus YML124C, strain tub3, stronger effect = lower value 1.03 | locus YMR078C, strain ctf18, stronger effect = lower value 1.03 | locus YMR223W, strain ubp8, stronger effect = lower value 1.01 | locus YMR307W, strain GAS1, stronger effect = lower value 1.22 | locus YNL067W, strain RPL9B, stronger effect = lower value 1.04 | locus YNL153C, strain GIM3, stronger effect = lower value 1.02 | locus YNL233W, strain BNI4, stronger effect = lower value 1.08 | locus YNL250W, strain rad50, stronger effect = lower value 1.05 | locus YNL271C, strain bni1, stronger effect = lower value 1.04 | locus YNL298W, strain CLA4, stronger effect = lower value 0.98 | locus YNL307C, strain MCK1, stronger effect = lower value 1.03 | locus YNL322C, strain KRE1, stronger effect = lower value 1.04 | locus YNR052C, strain pop2, stronger effect = lower value 1.01 | locus YOL006C, strain TOP1, stronger effect = lower value 1.25 | locus YOL012C, strain htz1 1.26 | locus YOL147C, strain pex11, stronger effect = lower value 1.03 | locus YOR061W, strain CKA2, stronger effect = lower value 1.05 | locus YOR069W, strain VPS5, stronger effect = lower value 1.04 | locus YOR136W, strain idh2, stronger effect = lower value 1.03 | locus YOR144C, strain elg1, stronger effect = lower value 1.01 | locus YOR184W, strain ser1, stronger effect = lower value 1.01 | locus YOR316C, strain cot1, stronger effect = lower value 1.02 | locus YPR119W, strain clb2, stronger effect = lower value 1.05 | locus YPR141C, strain kar3, stronger effect = lower value 1.05 | locus YPR163C, strain tif3, stronger effect = lower value 1.02 | locus YPR167C, strain met16, stronger effect = lower value 1.02 | strain wtn01, stronger effect = lower value 1.01
